The values below come from PubChem BioAssay (NCATS).

Results filed as inconclusive are left out. Calls of active or inactive are those of the source. Unless noted, the call rests on the fitted dose curve; in most records, active means well fitted curve in either direction with a large enough effect (not every such curve was filed as active); inconclusive means small, poorly fitted or top-dose-only effect, or another doubt; inactive means flat fitted curve, though single readings scatter.

Experiment [1] deals with Lysosomal acid glucosylceramidase (Homo sapiens) (UniProt P04062). Kind of experiment: Glucocerebrosidase-p2 (AID 348; in the data active means potency below about 10 µM; further: potency means the concentration at half of the fitted maximal effect). To be noted: purified GBA, blue fluorogenic substrate, 40 min. In short, it runs like this: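 Compounds titrated from 0.6 nM upwards against 0.2 nM enzyme in pH 5.9 citric acid/KH2PO4, taurocholate, tween-20; blue fluorogenic substrate 80 uM, 40 min room temperature, stopped and read Ex 365/Em 440 for AC50.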
Lysosomal acid glucosylceramidase (Homo sapiens), sequence (P04062 whole entry, looked up): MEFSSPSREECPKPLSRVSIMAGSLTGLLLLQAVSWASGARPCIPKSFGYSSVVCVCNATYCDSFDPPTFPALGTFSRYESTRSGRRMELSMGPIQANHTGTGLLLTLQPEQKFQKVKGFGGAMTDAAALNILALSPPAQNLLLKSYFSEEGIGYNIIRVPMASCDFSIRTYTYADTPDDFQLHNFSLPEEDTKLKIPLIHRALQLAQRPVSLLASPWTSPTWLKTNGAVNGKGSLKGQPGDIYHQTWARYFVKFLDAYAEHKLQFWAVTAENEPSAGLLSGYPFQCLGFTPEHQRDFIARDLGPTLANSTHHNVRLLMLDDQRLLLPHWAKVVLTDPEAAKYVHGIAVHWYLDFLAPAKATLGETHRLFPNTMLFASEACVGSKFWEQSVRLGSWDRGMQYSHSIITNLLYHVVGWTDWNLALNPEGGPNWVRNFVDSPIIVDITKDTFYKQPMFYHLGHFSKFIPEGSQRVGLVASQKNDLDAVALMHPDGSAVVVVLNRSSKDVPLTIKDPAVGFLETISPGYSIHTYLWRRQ

Experiment [2] can be described thus: AP1 Signaling Pathway (AID 357). Further: on the % scale 0 is the no-effect control and ±100 the full control effect. To be noted: ME-180 AP-1-bla reporter, EGF-induced, beta-lactamase ratio, 5 h; at 7.69 µM (top of the series) unless noted. In short, it runs like this: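 AP-1-bla ME-180 cells with beta-lactamase reporter under AP-1 response element, stimulated with EC50 EGF; compounds titrated, 5 hours at 37 degrees Celsius. CCF4 read at 460/530 nm ratio; positive and negative modulators judged by AC50.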

Experiment [3] concerns the target Cytochrome P450 1A2 (Homo sapiens) (UniProt P05177). Kind of experiment: p450-cyp1a2 (AID 410; calls by dose curve; further: potency means the concentration at half of the fitted maximal effect). To be noted: recombinant CYP1A2, luciferin-ME demethylation, luminescence; series mostly up to 57 µM. The method in brief:
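Inhibition was calculated relative to 57 uM furafylline (full inhibition). The reaction used human CYP1A2 at 20nM with Luciferin-ME at its Km, 100uM, driven by an NADPH-regenerating system for 60 min at room temperature.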

Experiment [4] is described as follows: NFAT Signaling Pathway (AID 444).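 Further: carbachol stimulus at about its EC50 of 1 µM final; on the % scale 0 is the no-effect control and ±100 the full control effect.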 To be noted: Jurkat NFAT-bla M1, carbachol, beta-lactamase ratio, 5 h; at 7.69 µM (top of the series) unless noted. In short, it runs like this:
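Read-out: CCF4 FRET ratio (460 nm/530 nm) after 1 h RT dye loading, used for %activity and AC50 from titration series. Cells: Jurkat NFAT-β-lactamase/M1 line, treated with compound plus 1 uM carbachol for 5 h, 37 °C.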

Experiment [5] can be described thus: Stat Signaling Pathway (AID 446).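 Further: ME-180 cervical cancer cells given 40 pM IL-6 alongside compound; SIE-controlled beta-lactamase reporter measured as 460/530 nm FRET emission ratio; on the % scale 0 is the no-effect control and ±100 the full control effect.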 To be noted: ME-180 SIE beta-lactamase reporter, IL-6 stimulated, 5 h; at 7.69 µM (top of the series) unless noted. In short, it runs like this: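 Screening format detects activators and inhibitors alike: ME-180 SIE-bla cells stimulated at 40 pM IL-6 for 5 hrs with compound, then dual-emission beta-lactamase read at 405 nm excitation.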

In experiment [6] the target is Glucocorticoid receptor (Homo sapiens) (UniProt P04150). Put plainly: GR-GFP Redistribution (AID 450;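 active means compounds whose dose series gives a full or clear partial fitted curve of increased nuclear translocation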; further: potency means the concentration at half of the fitted maximal effect). To be noted: U2OS GR-GFP nuclear translocation, laser cytometry, 2 h.
Glucocorticoid receptor (Homo sapiens), sequence (P04150 whole entry, looked up): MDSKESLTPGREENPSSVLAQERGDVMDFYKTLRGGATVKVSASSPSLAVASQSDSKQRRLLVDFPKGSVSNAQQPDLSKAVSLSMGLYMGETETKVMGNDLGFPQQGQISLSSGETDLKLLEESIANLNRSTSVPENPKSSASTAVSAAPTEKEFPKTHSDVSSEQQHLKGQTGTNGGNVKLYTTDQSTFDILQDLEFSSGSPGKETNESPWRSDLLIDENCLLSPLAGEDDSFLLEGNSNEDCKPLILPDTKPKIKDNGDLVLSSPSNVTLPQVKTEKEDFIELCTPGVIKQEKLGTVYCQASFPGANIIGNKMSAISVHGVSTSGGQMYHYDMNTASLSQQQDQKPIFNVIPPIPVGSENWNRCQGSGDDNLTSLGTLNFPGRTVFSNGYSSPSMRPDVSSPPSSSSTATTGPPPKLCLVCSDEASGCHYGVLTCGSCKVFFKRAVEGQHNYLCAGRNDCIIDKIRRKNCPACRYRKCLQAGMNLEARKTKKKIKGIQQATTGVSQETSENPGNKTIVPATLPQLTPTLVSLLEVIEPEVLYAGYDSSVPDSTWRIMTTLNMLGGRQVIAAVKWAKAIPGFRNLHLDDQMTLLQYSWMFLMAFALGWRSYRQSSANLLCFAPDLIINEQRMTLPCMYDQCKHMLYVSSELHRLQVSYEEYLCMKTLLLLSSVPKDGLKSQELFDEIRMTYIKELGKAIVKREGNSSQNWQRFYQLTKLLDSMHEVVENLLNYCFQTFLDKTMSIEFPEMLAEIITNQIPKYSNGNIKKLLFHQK
The target is the same in experiment [7]. Kind of experiment: GR-EFC Redistribution (AID 451; calls by dose curve; further: potency means the concentration at half of the fitted maximal effect). The settings on record: CHO-K1 GR-EFC translocation, beta-gal luminescence, 2 h. The method in brief:
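Translocation of GR-ED fusion to nuclear EA restores b-gal, read by luminescence after 1 h room-temperature detection. Engineered CHO-K1 biosensor cells, 1,000/well, exposed 2 h at 37 C to titrations up to 46 uM final.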

Experiment [8] has as its target Mitogen-activated protein kinase 10 (Mus musculus) (UniProt Q61831). Put plainly: JNK3 AlphaScreen Assay (AID 530).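 Further: kinase came from lysate of stimulated human HepG2 cells; signal reports phosphorylation of biotinylated GST-cJun 1-79 at Ser73 with 10 µM ATP; on the % scale 0 is the no-effect control and ±100 the full control effect.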 To be noted: JNK3 lysate, c-Jun phosphorylation; series mostly up to 57.1 µM. The method in brief:
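Room-temperature AlphaScreen kinase assay; pre-activated HepG2 lysate as JNK3 source, biotin-GST-cJun(1-79) substrate, 10 uM ATP, compound 15 min preincubation.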
Background: Bead proximity is the source of the signal in Alpha formats.

In experiment [9] the target is 3',5'-cyclic-AMP phosphodiesterase 4B (Homo sapiens) (UniProt Q07343). Kind of experiment: qHTS Assay for Inhibitors of PDE-IV (AID 607; active means well fitted activation curve with a large enough effect in the main read-out, with a control signal flat, not every such curve was filed as active; further: % of control where 0% means no effect). The settings on record: HEK293 ACTOne CNG channel cells, membrane potential fluorescence; series mostly up to 22.9 µM. The method in brief: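 The readout is membrane depolarisation from a cAMP-sensing CNG channel, detected with a potential dye at ex 535/em 590. Cells were HEK293-derived (endogenous PDE-IV) at 1000 cells/well, titrated up to 22.9 uM final.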
3',5'-cyclic-AMP phosphodiesterase 4B (Homo sapiens), sequence (Q07343 whole entry, looked up): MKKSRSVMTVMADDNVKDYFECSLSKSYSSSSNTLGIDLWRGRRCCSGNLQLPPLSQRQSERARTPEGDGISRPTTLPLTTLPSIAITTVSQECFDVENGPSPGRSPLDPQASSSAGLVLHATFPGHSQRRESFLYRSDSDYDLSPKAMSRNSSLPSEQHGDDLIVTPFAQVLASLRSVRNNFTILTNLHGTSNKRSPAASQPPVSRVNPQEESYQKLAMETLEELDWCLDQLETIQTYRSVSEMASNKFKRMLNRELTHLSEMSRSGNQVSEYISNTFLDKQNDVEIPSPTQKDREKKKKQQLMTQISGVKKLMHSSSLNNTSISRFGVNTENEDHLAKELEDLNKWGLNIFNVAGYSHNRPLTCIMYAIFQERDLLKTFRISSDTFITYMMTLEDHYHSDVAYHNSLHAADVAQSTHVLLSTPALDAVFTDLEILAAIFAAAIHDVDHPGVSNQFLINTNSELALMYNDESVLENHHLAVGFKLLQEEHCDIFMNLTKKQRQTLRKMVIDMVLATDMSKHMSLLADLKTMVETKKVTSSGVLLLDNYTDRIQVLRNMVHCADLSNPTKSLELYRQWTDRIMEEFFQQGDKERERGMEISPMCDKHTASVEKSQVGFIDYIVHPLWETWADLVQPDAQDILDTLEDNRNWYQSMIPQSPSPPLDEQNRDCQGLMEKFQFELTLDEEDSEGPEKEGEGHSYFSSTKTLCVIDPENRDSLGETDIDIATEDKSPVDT
For orientation: qHTS replaces the single test concentration by a dilution series.

For experiment [10], the target named is Cytochrome P450 3A4 (Homo sapiens) (UniProt P08684). Put plainly: qHTS Assay for Inhibitors and Substrates of Cytochrome P450 3A4 (AID 884; active means well fitted curve in the direction sought with a large enough effect; an effect the other way counts as inactive or inconclusive; further: potency means the concentration at half of the fitted maximal effect; nearly all actives have a fitted effect of over 50% in size). The settings on record: recombinant CYP3A4, Luciferin-PPXE luminescence; series mostly up to 57.1 µM. The method in brief:
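20 nM human CYP3A4 with 25 uM Luciferin-PPXE (at KM) in 200 mM KPO4, preincubated 10 min with compound; NADPH regeneration started a 60 min RT reaction. Luciferin detected by luminescence, normalized to 57 uM ketoconazole as full inhibition.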

The target is the same in experiment [11]. Put plainly: qHTS Assay for Activators of Cytochrome P450 3A4 (AID 885; active means well fitted curve in the direction sought with a large enough effect; an effect the other way counts as inactive or inconclusive; further: nearly all actives have a fitted effect of over 65% in size). The settings on record: recombinant CYP3A4, Luciferin-PPXE luminescence, 60 min; series mostly up to 57.1 µM. In short, it runs like this:
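Steps: enzyme/substrate mix dispensed; compound added, 10 min RT; NADPH regeneration solution added, 60 min RT; luciferin detection buffer stops reaction; 20 min later luminescence measured.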

Experiment [12] can be described thus: qHTS Assay for Lipid Storage Modulators (AID 1519; calls by dose curve). The settings on record: Drosophila S3 cells, BODIPY lipid droplet/cell ratio, laser cytometry, cells loaded with oleic acid; for activity change, negative = inhibition: at 57.5 µM (top of the series). The method in brief: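 Cells seeded at 5,000 per well were treated with compounds over a concentration series and loaded with oleic acid (400 uM, as added). Lipid droplet fluorescence (488 nm excitation, 500-530 nm channel) was read by laser-scanning cytometry and normalized to 20 uM Triacsin C.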

Experiment [13] deals with Dual specificity protein kinase CLK4 (Homo sapiens) (UniProt Q9HAZ1). Put plainly: qHTS Assay for Inhibitors of CDC-like Kinase 4 (ADP-FP Assay) (AID 1795; active means well fitted curve in the direction sought with a large enough effect; an effect the other way counts as inactive or inconclusive; further: on the % scale 0 is the no-effect control and ±100 the full control effect; nearly all actives have a fitted effect of over 60% in size). The settings on record: Transcreener ADP fluorescence polarization; series mostly up to 50 µM. In short, it runs like this: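 Recombinant human Clk4 (6.25 nM) phosphorylated RS repeat peptide (100 uM) with 1 uM ATP in Tris pH 7.5/MgCl2/EGTA/DTT/Triton buffer for one hour. ADP was quantified by Transcreener competitive fluorescence polarization against an ADP calibration curve.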
Dual specificity protein kinase CLK4 (Homo sapiens), sequence (Q9HAZ1 whole entry, looked up): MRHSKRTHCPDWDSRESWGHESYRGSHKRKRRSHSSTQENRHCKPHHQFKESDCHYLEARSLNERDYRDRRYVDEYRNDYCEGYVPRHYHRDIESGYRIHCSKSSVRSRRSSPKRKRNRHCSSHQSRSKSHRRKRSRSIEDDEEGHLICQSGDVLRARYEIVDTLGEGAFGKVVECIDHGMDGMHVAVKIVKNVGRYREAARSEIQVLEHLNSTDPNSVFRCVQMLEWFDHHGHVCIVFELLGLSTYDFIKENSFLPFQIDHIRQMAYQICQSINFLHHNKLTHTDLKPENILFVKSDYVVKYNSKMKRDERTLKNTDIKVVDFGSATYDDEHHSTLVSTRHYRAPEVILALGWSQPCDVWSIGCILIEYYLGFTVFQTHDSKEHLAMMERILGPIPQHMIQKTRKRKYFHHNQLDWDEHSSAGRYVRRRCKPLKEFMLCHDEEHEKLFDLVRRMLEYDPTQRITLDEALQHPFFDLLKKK

Experiment [14] is described as follows: Primary qHTS for small molecule stabilizers of the endoplasmic reticulum resident proteome: Secreted ER Calcium Modulated Protein (SERCaMP) assay (AID 1508630; active means well fitted curve in the direction sought with a large enough effect; an effect the other way counts as inactive or inconclusive; further: on the % scale 0 is the no-effect control and ±100 the full control effect). To be noted: SH-SY5Y GLuc-SERCaMP (Gaussia luciferase released on ER calcium loss) secretion, thapsigargin, luminescence; series mostly up to 38.4 µM. The method in brief: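 GLuc-SERCaMP-expressing SH-SY5Y cells, pretreated 16 h with compound, are challenged with thapsigargin to empty ER calcium stores; after 4 h, coelenterazine is added directly to the medium and luminescence is imaged.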

Experiment [15] deals with Ubiquitin carboxyl-terminal hydrolase 1 (Homo sapiens) (UniProt O94782). Kind of experiment: Inhibitors of USP1/UAF1: Pilot qHTS (AID 504865; active means well fitted curve in the direction sought with a large enough effect; an effect the other way counts as inactive or inconclusive;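 further: rhodamine fluorescence freed from ubiquitin-rhodamine substrate followed over time; top concentration of the series differs between compounds; on the % scale 0 is the no-effect control and ±100 the full control effect; nearly all actives have a fitted effect of over 35% in size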). The settings on record: purified USP1/UAF1, Ub-rhodamine cleavage fluorescence; series mostly up to 54.9 µM. The method in brief:
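USP1/UAF1 complex (1nM) preincubated with compound 15 min at room temperature, then Ub-Rho substrate (150nM final) added. Fluorescence read kinetically at 480/540 nm, 6 reads every 60 seconds. Buffer: 50mM HEPES pH 7.8, 0.5mM EDTA, 0.1 mg/ml BSA, 1mM TCEP, 0.01% Tween-20.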

Experiment [16] concerns the target Cytochrome P450 2C19 (Homo sapiens) (UniProt P33261). Kind of experiment: qHTS Assay for Inhibitors and Substrates of Cytochrome P450 2C19 (AID 899; active means well fitted curve in the direction sought with a large enough effect; an effect the other way counts as inactive or inconclusive; further: potency means the concentration at half of the fitted maximal effect; nearly all actives have a fitted effect of over 60% in size). The settings on record: recombinant CYP2C19, luciferin-H EGE luminescence; series mostly up to 57.1 µM. In short, it runs like this: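 5nM enzyme + 10uM Luciferin-H EGE (=KM), 50mM KPO4; cpd pin-transferred, 10 min 37C; NADPH regen, 60 min 37C; stopped w/ luciferin detection reagent, 20 min; luminescence. Normalized to 57uM ketoconazole (AC100).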

Experiment [17] concerns the target Dual specificity protein kinase CLK4 (Homo sapiens) (UniProt Q9HAZ1). Kind of experiment: qHTS Assay for Inhibitors of CDC-like Kinase 4 (ADP-Glo Assay) (AID 1771; active means well fitted curve in the direction sought with a large enough effect; an effect the other way counts as inactive or inconclusive; further: on the % scale 0 is the no-effect control and ±100 the full control effect; nearly all actives have a fitted effect of over 70% in size). To be noted: recombinant CLK4, ADP-Glo luminescence; series mostly up to 80 µM. The method in brief: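 Kinase reaction: Clk4 at 25 nM, RS repeat peptide substrate at 100 uM, ATP at 1 uM, 1 hr, room temperature. Product ADP detected as luciferase signal via ADP-Glo.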

The mark [18] stands for this setting: measured here: cell count channel max response.
Where [19] appears, read: measured here: lipid channel max response.

Cytochrome P450 1A2 (Homo sapiens), sequence (P05177 whole entry, looked up): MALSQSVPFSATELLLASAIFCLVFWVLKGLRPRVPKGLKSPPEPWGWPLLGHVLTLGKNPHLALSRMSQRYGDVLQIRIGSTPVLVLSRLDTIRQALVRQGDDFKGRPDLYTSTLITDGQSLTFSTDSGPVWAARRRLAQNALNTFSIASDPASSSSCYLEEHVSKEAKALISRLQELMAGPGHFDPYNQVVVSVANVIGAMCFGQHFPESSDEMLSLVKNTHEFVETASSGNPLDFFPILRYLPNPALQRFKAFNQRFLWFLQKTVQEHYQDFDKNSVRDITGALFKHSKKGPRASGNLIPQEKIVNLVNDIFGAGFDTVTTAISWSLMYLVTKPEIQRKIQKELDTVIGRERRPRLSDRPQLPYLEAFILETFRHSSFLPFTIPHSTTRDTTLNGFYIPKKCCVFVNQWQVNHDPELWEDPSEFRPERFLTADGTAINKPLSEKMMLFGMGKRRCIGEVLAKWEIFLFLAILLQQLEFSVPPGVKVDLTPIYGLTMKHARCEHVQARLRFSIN
Cytochrome P450 3A4 (Homo sapiens), sequence (P08684 whole entry, looked up): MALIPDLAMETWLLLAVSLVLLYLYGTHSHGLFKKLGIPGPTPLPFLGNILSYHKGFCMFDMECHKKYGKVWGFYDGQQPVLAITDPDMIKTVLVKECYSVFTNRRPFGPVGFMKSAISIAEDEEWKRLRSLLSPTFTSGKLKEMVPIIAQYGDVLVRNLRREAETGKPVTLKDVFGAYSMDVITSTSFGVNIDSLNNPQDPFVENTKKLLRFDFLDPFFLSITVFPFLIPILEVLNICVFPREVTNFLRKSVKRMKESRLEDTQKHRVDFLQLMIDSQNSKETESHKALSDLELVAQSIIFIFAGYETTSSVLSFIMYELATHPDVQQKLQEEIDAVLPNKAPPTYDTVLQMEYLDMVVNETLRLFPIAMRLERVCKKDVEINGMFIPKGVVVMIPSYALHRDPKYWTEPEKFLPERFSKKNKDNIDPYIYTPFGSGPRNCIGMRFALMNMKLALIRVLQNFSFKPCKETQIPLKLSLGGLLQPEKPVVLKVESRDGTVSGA
Ubiquitin carboxyl-terminal hydrolase 1 (Homo sapiens), sequence (O94782 whole entry, looked up): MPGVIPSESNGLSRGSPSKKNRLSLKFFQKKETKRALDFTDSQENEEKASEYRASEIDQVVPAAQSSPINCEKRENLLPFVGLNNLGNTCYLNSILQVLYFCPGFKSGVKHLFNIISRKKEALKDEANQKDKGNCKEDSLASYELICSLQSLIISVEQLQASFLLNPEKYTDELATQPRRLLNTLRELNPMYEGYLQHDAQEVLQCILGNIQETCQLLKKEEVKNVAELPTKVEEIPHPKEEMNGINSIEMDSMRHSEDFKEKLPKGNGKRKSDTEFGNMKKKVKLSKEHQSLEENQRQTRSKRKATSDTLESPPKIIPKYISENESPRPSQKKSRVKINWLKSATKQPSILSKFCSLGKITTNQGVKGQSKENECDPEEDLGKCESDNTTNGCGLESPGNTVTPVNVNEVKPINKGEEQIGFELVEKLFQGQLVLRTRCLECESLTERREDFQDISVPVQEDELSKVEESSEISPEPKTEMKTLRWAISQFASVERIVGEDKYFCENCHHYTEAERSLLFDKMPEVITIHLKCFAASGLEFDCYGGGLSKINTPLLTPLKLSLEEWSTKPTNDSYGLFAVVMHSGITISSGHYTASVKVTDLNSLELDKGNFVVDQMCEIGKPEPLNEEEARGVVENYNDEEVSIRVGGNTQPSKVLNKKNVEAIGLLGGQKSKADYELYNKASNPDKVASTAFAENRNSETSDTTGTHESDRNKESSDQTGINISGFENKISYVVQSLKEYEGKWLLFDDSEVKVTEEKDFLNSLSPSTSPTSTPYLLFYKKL
Cytochrome P450 2C19 (Homo sapiens), sequence (P33261 whole entry, looked up): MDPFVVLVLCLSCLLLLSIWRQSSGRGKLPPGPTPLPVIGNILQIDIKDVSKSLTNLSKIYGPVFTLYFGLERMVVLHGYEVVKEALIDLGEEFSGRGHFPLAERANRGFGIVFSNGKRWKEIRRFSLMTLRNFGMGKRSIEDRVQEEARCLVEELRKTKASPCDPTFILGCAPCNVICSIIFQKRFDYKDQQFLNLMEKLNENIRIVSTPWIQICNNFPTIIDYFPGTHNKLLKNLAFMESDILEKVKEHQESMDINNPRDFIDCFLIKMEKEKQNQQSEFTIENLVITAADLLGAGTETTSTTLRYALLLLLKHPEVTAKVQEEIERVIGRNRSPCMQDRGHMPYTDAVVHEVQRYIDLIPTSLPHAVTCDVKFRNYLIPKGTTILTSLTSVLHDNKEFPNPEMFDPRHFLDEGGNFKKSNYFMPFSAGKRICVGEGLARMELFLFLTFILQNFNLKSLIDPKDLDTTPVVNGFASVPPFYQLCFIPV

On to `COc1ccccc1CNc1ncncc1-c1cccnc1`, for which the Potency in [1] was > 11.4 µM (inactive); in experiment [3] it was 0.794 µM (active); in experiment [6], > 46 µM (inactive); in [7], > 46 µM (inactive); in [10] it was 0.794 µM (active). The activity change, negative = inhibition in [2] was 3.62% (inactive); in experiment [4], 2.12% (inactive); in experiment [12] it was 3.76% (inactive). Besides, in experiment [5], the activity, negative = inhibition was 5.57% (inactive). In experiment [8], the compound was classed as inactive. Further, the Potency result in experiment [9], in experiment [11], in experiment [13] and in experiment [14] was “inactive” each time. The values for the max response in experiment [12] (setting [18]) and in experiment [12] (setting [19]) were 11.7% and 13.8%, respectively.
With `COc1ccc(Oc2ncc3ncc(=O)n(C)c3n2)cc1`, the Potency was > 11.4 µM (inactive) in experiment [1], 3.98 µM (active) in experiment [3], > 9.22 µM (inactive) in [6] and > 46 µM (inactive) in experiment [7]. The results for the activity change, negative = inhibition in [2] and in experiment [12] were -12.2% (inactive) and 5.63% (inactive), respectively. Further, the activity, negative = inhibition in [5] is -7.6% (inactive). The compound was called inactive in experiment [8]. For the same compound, the Potency entry in experiment [9], in experiment [11], in experiment [13] and in [14] was “inactive” in each case. The values for the max response in experiment [12] (setting [18]) and in experiment [12] (setting [19]) were 9.26% and 14.1%, respectively.
As to `CC(=O)NCCNc1ccnc(-c2ccccc2C(F)(F)F)n1`, the Potency is > 11.4 µM (inactive) in experiment [1], 15.8 µM (active) in [3], > 46 µM (inactive) in experiment [6] and > 46 µM (inactive) in experiment [7]. Also, the activity change, negative = inhibition in [2] was 0.161% (inactive); in experiment [4], -3.29% (inactive); in [12], 4.45% (inactive). Moreover, the activity, negative = inhibition in [5] is 11.9% (inactive). For the same compound, the outcome in experiment [8] was inactive. In addition, the Potency entry in experiment [9], in experiment [11], in [13], in experiment [15] and in experiment [14] was “inactive” each time. The max response in [12] (setting [18]) is 8.35%; in experiment [12] (setting [19]) it was 14.6%.
Consider `CN(Cc1ccco1)c1ncnc2ccc(-c3ccccc3C(F)(F)F)cc12`, for which the Potency in experiment [1] was > 11.4 µM (inactive); in experiment [3], 5.01 µM (active); in experiment [6] it was > 46 µM (inactive); in [7], > 46 µM (inactive); in experiment [16], 3.16 µM (active). Also, the activity change, negative = inhibition in [2] is 4.42% (inactive); in experiment [4], -18.5% (inactive); in [12] it was -0.853% (inactive). Besides, the activity, negative = inhibition in experiment [5] is -19.3% (inactive). Besides, the outcome in experiment [8] was inactive. Besides, the Potency result in [11], in experiment [13], in experiment [15] and in [14] was “inactive” each time. Also, the max response in experiment [12] (setting [18]) was 20.9%; in experiment [12] (setting [19]), 18.1%.
On to `O=c1c(-c2ccc(F)cc2)nc2cnc(Oc3cccc(Cl)c3)nc2n1C1CC1`, for which the Potency in experiment [1] is > 11.4 µM (inactive); in [3], 0.316 µM (active); in [6], > 9.22 µM (inactive); in experiment [7], > 46 µM (inactive). In addition, the activity change, negative = inhibition in experiment [2] is 25.5% (inactive); in [4] it was 16.4% (inactive); in experiment [12], 0.37% (inactive). Moreover, in [5], the activity, negative = inhibition was -8.35% (inactive). Besides, in [8], the call was inactive. For the same compound, the Potency result in experiment [9], in experiment [17] and in [14] was “inactive” each time. The max response in experiment [12] (setting [18]) is -8.94%; in experiment [12] (setting [19]), -12.9%.
